Compound activity (PubChem)
Compounds with a hit are over-represented: about 18% of the library has one in this group of screens.
DT40 TDP1 no CPT = qHTS for Inhibitors of human tyrosyl-DNA phosphodiesterase 1 (TDP1): qHTS in cells in absence of CPT; actives 15% (n = 420,000); Potency, µM (highest dose often 46.2 µM), for inactives: at the highest dose activity change, negative = growth inhibition, most hits filed as inhibitors; DT40 Tdp1-/- hTDP1 cells, no CPT, ATP luminescence, 48 h; further: potency means the concentration at half of the fitted maximal effect; on the % scale 0 is the no-effect control and ±100 the full control effect; nearly all actives have a fitted effect of over 55% in size
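Cells were dispensed at 400 per well, compounds added by pin tool, plates incubated ≥48 hr at 37 °C, then CellTiter-Glo added for 30 min at room temperature before luminescence reading. Line: DT40 Tdp1-/- complemented with hTDP1; camptothecin omitted.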
HepG2 viability = kills HepG2 cells in TGF-b inhibitor counter-screen | HepG2 CAGA-GFP viability, ATP luminescence, 18 h | actives 0.76% (n = 410,000) | Potency, µM (top dose mostly 46.1 µM), without a hit: top-dose activity change, negative = cytotoxicity, hits mostly cytotoxic; further: potency means the concentration at half of the fitted maximal effect
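HepG2 CAGA-GFP cells (1000/well, DMEM with 1% FBS) received compound, then TGF-beta at 500 pg/mL final, and were incubated 18 hours at 37 degrees C. Viability was read by CellTiter-Glo luminescence. Media-only wells were set as complete cell-killing and DMSO as no toxicity.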
TGFb inhibitor = TGF-b pathway inhibition; HepG2 CAGA-GFP TGF-b/SMAD3 reporter, GFP fluorescence, 18 h; TGF-beta stimulated, 500 pg/mL final; Potency, µM (titrated, usually from 46.1 µM), without a hit: top-dose activity, negative = inhibition, hits mostly inhibitors; actives 1.2% (n = 410,000); further: potency means the concentration at half of the fitted maximal effect; on the % scale 0 is the no-effect control and ±100 the full control effect; nearly all actives have a fitted effect of over 65% in size
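First, reporter cells (HEPG2 CAGA-GFP) rested 2 h at 37 degrees C. Next, compounds were pinned in and TGF-beta added to 500 pg/mL final. After 18 h, GFP was imaged per cell and summed per well.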
TDP1 inh = blocks human tyrosyl-DNA phosphodiesterase 1. Q9NUW8. Potency, µM (top dose mostly 130 µM), for the others: at the top dose activity change, negative = inhibition, usual class: inhibitors. AID 485290. recombinant TDP1, AlphaScreen DNA substrate cleavage. actives 0.28% (n = 350,000); further: potency means the concentration at half of the fitted maximal effect; on the % scale 0 is the no-effect control and ±100 the full control effect; nearly all actives have a fitted effect of over 40% in size
Target sequence (Q9NUW8 whole entry, looked up): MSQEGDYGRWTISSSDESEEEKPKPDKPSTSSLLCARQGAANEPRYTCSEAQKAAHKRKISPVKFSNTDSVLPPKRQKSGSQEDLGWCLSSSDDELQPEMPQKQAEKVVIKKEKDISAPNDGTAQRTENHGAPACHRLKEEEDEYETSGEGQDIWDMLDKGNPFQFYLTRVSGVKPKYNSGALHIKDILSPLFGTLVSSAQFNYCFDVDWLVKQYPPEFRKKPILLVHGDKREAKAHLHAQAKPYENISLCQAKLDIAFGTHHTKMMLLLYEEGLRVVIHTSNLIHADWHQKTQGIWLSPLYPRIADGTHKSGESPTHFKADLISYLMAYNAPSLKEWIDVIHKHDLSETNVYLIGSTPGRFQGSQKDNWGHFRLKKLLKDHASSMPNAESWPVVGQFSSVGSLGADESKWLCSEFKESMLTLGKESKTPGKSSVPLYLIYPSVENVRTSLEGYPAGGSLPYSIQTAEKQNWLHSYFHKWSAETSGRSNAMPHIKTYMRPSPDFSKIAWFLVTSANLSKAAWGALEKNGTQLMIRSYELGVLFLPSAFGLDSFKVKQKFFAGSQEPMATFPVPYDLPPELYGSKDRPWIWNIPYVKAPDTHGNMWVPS
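Enzyme-compound mixtures sat 15 min at room temperature, followed by a 5 min reaction with 15 nM final substrate and 10 min with AlphaScreen beads. Recombinant human Tdp1 was used at 1 nM final.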
IL1B secr inh = inflammasome signaling inhibition, IL-1 beta readout; AID 743279; activity change, % at 57.5 µM; THP-1 LPS/ATP IL-1B secretion, AlphaLISA, 16 h; active compounds read low; actives 4.7% (n = 360,000); in the data active means activity change below about -50%; inconclusive means mostly about -30% to -49%; further: on the % scale 0 is the no-effect control and ±100 the full control effect
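Secreted IL-1B measured by AlphaLISA bead assay after 16 h compound exposure of THP-1 cells; compounds (final up to 57.5 uM) added 1 h before LPS (250 ng/mL) and ATP (1.25 mM) stimulation; lower signal means less secretion.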
DT40 TDP1 CPT = growth inhibition of DT40 Tdp1-/-;hTDP1 cells with camptothecin (screen for TDP1 inhibitors); chicken DT40 Tdp1-/-;hTDP1 cells + 20 nM CPT, ATP luminescence, 48 h; Potency, µM (series often up to 46.2 µM), without a hit: at the top dose activity change, negative = growth inhibition, most hits filed as inhibitors; actives 12% (n = 420,000); AID 686979; further: potency means the concentration at half of the fitted maximal effect; on the % scale 0 is the no-effect control and ±100 the full control effect; nearly all actives have a fitted effect of over 55% in size
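Cell growth measured by CellTiter-Glo luminescence after a minimum 48 h, 37 C compound exposure with 20 nM CPT in Tdp1-knockout DT40 cells stably expressing hTDP1, seeded 400/well; qHTS titration format.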
Starred values were filed as active, the others as inactive. Unless noted, the call rests on the fitted dose curve; in most records, active means well fitted curve in the direction sought with a large enough effect; inconclusive means small, poorly fitted or top-dose-only effect, or another doubt; inactive means no such curve, though single readings can be large; an effect the other way counts as inactive or inconclusive.

For CCOc1ncccc1C(=O)N1CCN(c2cccc(C)c2C)CC1 the results were DT40 TDP1 no CPT 0.58µM*, HepG2 viability 7%, TGFb inhibitor inconclusive, TDP1 inh 4%, IL1B secr inh 9 and DT40 TDP1 CPT 0.52µM*.
CN1CCN(/N=C/c2nc(-c3ccccc3)n3ccccc23)CC1 was read as DT40 TDP1 no CPT 2%, HepG2 viability -3%, TGFb inhibitor 2%, TDP1 inh 3%, IL1B secr inh -18 and DT40 TDP1 CPT -5%.
CCC1(CC)Cc2ccccc2-c2nc(-c3ccccc3)oc(=O)c21 was read as DT40 TDP1 no CPT 16µM*, HepG2 viability -20%, TGFb inhibitor 3%, TDP1 inh -2%, IL1B secr inh 6 and DT40 TDP1 CPT inconclusive.
For Cc1cccc(CN2CCN(C3CN(Cc4cn(Cc5ccc(F)cc5)nn4)S(=O)(=O)C3)CC2)c1 (stereo not given) the results were DT40 TDP1 no CPT inconclusive, IL1B secr inh -4 and DT40 TDP1 CPT inconclusive.
Screening COC(=O)CC1Oc2ccccc2N(Cc2ccccc2)C1=O (stereo not given) returned DT40 TDP1 no CPT -15%, HepG2 viability -1%, TGFb inhibitor -17%, TDP1 inh 4%, IL1B secr inh 12 and DT40 TDP1 CPT 7%.
Screening COc1cc(NC(=O)C2=C(N3CCOCC3)/C(=C/c3ccc(Cl)cc3)CC2)cc(OC)c1OC returned DT40 TDP1 no CPT 7.3µM*, HepG2 viability -21%, TGFb inhibitor inconclusive, TDP1 inh 6%, IL1B secr inh 8 and DT40 TDP1 CPT 6.5µM*.
Screening O=S(=O)(Cc1ccccc1)C(CCCc1ccccc1)S(=O)(=O)Cc1ccccc1 returned DT40 TDP1 no CPT 21µM*, HepG2 viability -3%, TGFb inhibitor 4%, IL1B secr inh -5 and DT40 TDP1 CPT 23µM*.
Screening CCc1ccc(Nc2cc(C)nc3nc(Cc4ccc(Cl)cc4)nn23)cc1 returned DT40 TDP1 no CPT 9.2µM*, HepG2 viability -77%, TGFb inhibitor 13µM*, TDP1 inh 2% and DT40 TDP1 CPT 16µM*.
O=C(O)CC1Cc2ccccc2C1C(=O)O (stereo not given) was read as DT40 TDP1 no CPT 5%, HepG2 viability 12%, TGFb inhibitor 5%, IL1B secr inh 3 and DT40 TDP1 CPT 12%.
For N/C(=N\OC(=O)c1cc([N+](=O)[O-])ccc1Cl)c1ccccn1 the results were DT40 TDP1 no CPT 18µM*, HepG2 viability -31%, TGFb inhibitor 4%, IL1B secr inh -96* and DT40 TDP1 CPT inconclusive.
For CCn1c2ccccc2c2cc(NC(=O)COC(=O)c3cc(Cl)c(N)cc3OC)ccc21 the results were DT40 TDP1 no CPT inconclusive, HepG2 viability 3%, TGFb inhibitor 1%, IL1B secr inh -8 and DT40 TDP1 CPT inconclusive.
For CCn1c(=O)c(C(=O)NCc2ccc(F)cc2)c(O)c2ccccc21 the results were DT40 TDP1 no CPT inconclusive, HepG2 viability 0%, TGFb inhibitor -29%, TDP1 inh -7%, IL1B secr inh 102 and DT40 TDP1 CPT 9.2µM*.
Screening Clc1cccc(Cc2c(-c3cccc(Br)c3)nc3c4ccccc4ccn23)c1 returned DT40 TDP1 no CPT -21%, IL1B secr inh 34 and DT40 TDP1 CPT -29%.
